Bioassay records: PubChem BioAssay, National Center for Advancing Translational Sciences (NCATS)
HepG2 viability: qHTS for Inhibitors of TGF-b: Cytotox Counterscreen; HepG2 CAGA-GFP viability, ATP luminescence, 18 h; Potency, µM (highest dose often 46.1 µM), for the others: top-dose activity change, negative = cytotoxicity, most hits filed as cytotoxic; 410,000 compounds, 0.76% hits; AID 588856, 2011
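CellTiter-Glo luminescence gave cytotoxicity after 18 hours at 37 degrees C. The cells were HepG2 CAGA-GFP in 1% FBS DMEM, stimulated with 500 pg/mL TGF-beta after compound addition. %Activity was normalised to no-cell wells (complete cell-killing) and DMSO (no toxicity), and curves were fitted and classified.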
HT1080 IDH1KD tx: qHTS for induction of synthetic lethality in tumor cells producing 2HG: qHTS for the HT-1080-IDH1KD cell line; HT-1080 IDH1 knockdown viability, ATP luminescence, 48 h; 360,000 compounds, 2% hits; Potency, µM (top dose mostly 46.1 µM), for the others: at the highest dose activity, negative = toxicity, most hits filed as cytotoxic;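 further: 0% = DMSO wells and -100% = cell-free medium wells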
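After a 2 h attachment period, IDH1KD HT-1080 cells took pin-transferred compound for 48 h at 37 °C; ATP-based luminescence after 10 min room-temperature reagent incubation reported viability.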
TGFb SMAD3 inh: qHTS for Inhibitors of TGF-b. 410,000 compounds, 1.2% hits. HepG2 CAGA-GFP TGF-b/SMAD3 reporter, GFP fluorescence, 18 h; TGF-beta stimulated, 500 pg/mL final. Potency, µM (top dose mostly 46.1 µM), inactives show top-dose activity, negative = inhibition, usual class: inhibitors; further: on the % scale 0 is the no-effect control and ±100 the full control effect; nearly all actives have a fitted effect of over 65% in size
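Inhibition of TGF-beta-driven CAGA-GFP reporter expression in HEPG2 cells is measured by cellular GFP fluorescence after 18 h stimulation with 500 pg/mL recombinant TGF-beta in 1% FBS medium at 37 degrees C.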
HT1080NT lethal: qHTS for induction of synthetic lethality in tumor cells producing 2HG: qHTS for the HT-1080-NT fibrosarcoma cell line. HT-1080-NT fibrosarcoma viability, CellTiter-Glo ATP luminescence, 48 h. Potency, µM (series often up to 46.1 µM), inactives show top-dose activity, negative = less viability, usual class: cytotoxic. 360,000 compounds, 1.6% hits. AID 686970, 2013;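 further: NT is the 2HG producing partner of a matched IDH1 knockdown line; 0% = DMSO-treated cells and -100% = media-only wells without cells; nearly all actives have a fitted effect of over 55% in size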
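HT-1080-NT fibrosarcoma cells (2HG-overproducing), 750 cells/well in RPMI with 5% FBS, dosed after 2 h and incubated 48 h at 37C. CellTiter-Glo luminescence normalized to DMSO and no-cell wells; concentration-response curves fitted and classed.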
TDP1 cell noCPT: qHTS for Inhibitors of human tyrosyl-DNA phosphodiesterase 1 (TDP1): qHTS in cells in absence of CPT | DT40 Tdp1-/- hTDP1 cells, no CPT, ATP luminescence, 48 h | Potency, µM (series often up to 46.2 µM), for the others: top-dose activity change, negative = growth inhibition, usual class: inhibitors | 420,000 compounds, 15% hits; further: on the % scale 0 is the no-effect control and ±100 the full control effect; nearly all actives have a fitted effect of over 55% in size
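Luminescent ATP content (CellTiter-Glo) served as the growth readout. Knockout chicken DT40 cells expressing human TDP1 were exposed to compounds without camptothecin for a minimum 48 hr at 37 °C.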
DT40 TDP1 CPT: qHTS for Inhibitors of human tyrosyl-DNA phosphodiesterase 1 (TDP1): qHTS in cells in presence of CPT; chicken DT40 Tdp1-/-;hTDP1 cells + 20 nM CPT, ATP luminescence, 48 h; Potency, µM (titrated, usually from 46.2 µM), inactives show at the top dose activity change, negative = growth inhibition, actives largely listed as inhibitors; 420,000 compounds, 12% hits; AID 686979, 2013; further: on the % scale 0 is the no-effect control and ±100 the full control effect; nearly all actives have a fitted effect of over 55% in size
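Chicken DT40 Tdp1-/- cells complemented with human TDP1, 400 cells/well, exposed to compounds plus 20 nM camptothecin for at least 48 h at 37 C; viability read as ATP content by CellTiter-Glo luminescence.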
* marks the source's active call; other numbers are inactive results; i = inactive; ? = inconclusive; . = no result shown; ! = not active in a repeat; [ ] = another dose, or the depositor's remark. Sampled rows, rich in hits. Any-hit rate of the full collection: about 17%. The call rests on the fitted dose curve; in most records, active means well fitted curve in the direction sought with a large enough effect; inconclusive means small, poorly fitted or top-dose-only effect, or another doubt; inactive means no such curve, though single readings can be large; an effect the other way counts as inactive or inconclusive. Potency means the concentration at half of the fitted maximal effect.

SMILES | HepG2 viability | HT1080 IDH1KD tx | TGFb SMAD3 inh | HT1080NT lethal | TDP1 cell noCPT | DT40 TDP1 CPT
O=C(NCc1ccc2c(c1)CCN2C(=O)c1ccc(F)cc1)c1ccc(Br)o1 | 1.6% | . | 40.3% | . | 4.11µM* | 5.17µM*
COCCn1c(=NC(=O)c2ccc3c(c2)OCCO3)sc2cc(NC(C)=O)ccc21 | 4.1% | . | 5.3% | . | ? | ?
Cc1cccc(Oc2ccc3c(c2)cc(C(=O)O)n3C)c1 | -31.4% | -5.3% | -20.1% | 1.8% | 16.8% | -5.4%
Clc1cccc(Cc2c(-c3cccc(Cl)c3)nc3c4ccccc4ccn23)c1 | . | 2.2% | . | 3.3% | 16.4µM* | ?
CC(=O)Nc1ccccc1OC(C)C(=O)N1CC(C)CC(C)C1 (stereo not drawn) | -8.5% | 17.8% | -3.3% | 3.5% | 20.6µM* | ?
O=C(NCc1ccccc1Cl)C(=O)NCC1OCCN1S(=O)(=O)c1ccc(F)cc1 (stereo not drawn) | -19.8% | -5.7% | ? | -2.3% | -29.9% | -20.9%
O=c1[nH]c(NC2CCN(S(=O)(=O)c3ccccc3C(F)(F)F)CC2)nc2c1CCCC2 | -22.0% | -5.8% | ? | -7.4% | 7.31µM* | 6.51µM*
CC(=O)Nc1cccc(N/C(N)=N/c2nc(C)cc(C)n2)c1 | -11.4% | -8.2% | -15.8% | -12.5% | -12.1% | 25.9µM*
NCCNc1ccc(C(=O)N2c3ccccc3Sc3ccccc32)cc1[N+](=O)[O-] | -63.8% | 16.4µM* | 0.0% | ? | 18.4µM* | 18.4µM*
Cc1cccc(-c2cc(N3CCCN(C)CC3)n3nccc3n2)c1 | -13.5% | 22.3% | 18.3% | 17.5% | ? | ?
O=S(=O)(Nc1nc2ccccc2nc1Nc1ccccc1Br)c1ccccc1 | -45.2% | . | 2.3% | . | -22.6% | -8.0%
CCOc1ccc(NC(=O)Cn2cc(C(=O)c3ccc(OCC)cc3)c(=O)c3cc4c(cc32)OCCO4)cc1 | 0.4% | . | -8.3% | . | 5.8µM* | 13µM*
CCC(C(=O)NC1CCCC1)N(C(=O)Cn1nnc(-c2ccc(OC)c(OC)c2)n1)C1CCCCC1 (stereo not drawn) | -2.4% | -4.5% | 5.0% | 7.8%[9.24 µM] | ? | 13µM*
CCN(CC)c1ccc(/C=C(/C#N)c2nc3ccccc3[nH]2)c(OC(C)C)c1 | -41.3% | ? | 79.1% | ? | 11.6µM* | 18.4µM*
CCOC(=O)c1ccc(NC(=O)C2CCCN(c3ncnc4onc(C)c34)C2)cc1 (stereo not drawn) | -27.5% | . | -15.8% | . | 14.6µM* | 13µM*
CCOC(=O)Cc1csc(NC(=O)c2sc3nc4c(C)cc(C)cc4cc3c2N)n1 | -58.2% | ? | 45.5% | ? | 18.4µM* | ?
Cc1cc(C)nc(N/C(=N\S(=O)(=O)Cc2ccccc2)Nc2ccccc2Br)n1 | -7.4% | ? | 25.6% | -22.2% | 20.6µM* | 20.6µM*
Cc1cccc(NC(=O)C(=O)NCC2CCCN2S(=O)(=O)c2cccs2)c1C (stereo not drawn) | -21.1% | 0.5% | ? | 6.5% | ? | 20.6µM*
O=C(Cc1coc2cc3c(cc12)CCC3)NC1CCCCCCC1 | -15.1% | -14.4% | ? | 2.8% | 0.0206µM* | ?
COc1cccc(-c2nc(SCC(=O)NC3CCCC3)c(-c3ccc(F)cc3)[nH]2)c1 | -40.1% | . | ? | . | 20.6µM* | ?
COc1ccc(O)cc1CN1CCN(c2ncc(Cc3ccccc3)cn2)CC1 | . | ? | . | ? | 16.4µM* | 23.1µM*
COc1ccc(-n2ncc(C(=O)N3CCOCC3)c2C2CCN(C(=O)OC(C)(C)C)CC2)cc1 | -10.4% | . | -4.6% | . | -0.6% | 5.6%
Cc1c(C(=O)Nc2cccc(F)c2)sc2nc(-c3cc4ccccc4oc3=O)[nH]c(=O)c12 | -15.9% | . | 133.4% | . | ? | 23.1µM*
Cc1ccc(/C=N/c2sc3c(c2C#N)CCC3)s1 | 17.8% | -1.0% | -6.7% | -1.6% | -25.1% | -0.5%
N#Cc1ccccc1-c1ccc2ncnc(N3CCNCC3)c2c1 | . | . | . | . | -0.4% | -12.0%
SMILES | HepG2 viability | HT1080 IDH1KD tx | TGFb SMAD3 inh | HT1080NT lethal | TDP1 cell noCPT | DT40 TDP1 CPT
Cc1ccc(C2C(=O)N(C3CCCC3)CC(=O)N2C2CCCCC2)cc1 (stereo not drawn) | -16.7% | -7.9% | 6.0% | -7.2% | ? | -24.8%
Clc1cccc(Cc2c(-c3ccccc3)nc3c4ccccc4ccn23)c1 | -18.5% | -19.0% | ? | -25.0% | 13µM* | ?
Cc1cc(C)n(-c2nc3ccccc3c(=O)n2OCC#N)n1 | -24.1% | ? | ? | -15.8% | 0.651µM* | 0.651µM*
S=C(NCC1CCCO1)N1CCN(c2ccccc2)CC1 (stereo not drawn) | -1.6% | -2.1% | -15.8% | 4.9% | -5.8% | 0.8%
CCN(CC)/[N+]([O-])=N/OCOC(=O)c1ccccc1OC(C)=O | 6.5% | . | -8.8% | . | . | .
CCOC(=O)/C(=C/C=C1\Sc2ccccc2N1CC)C(C)=O | -13.4% | -4.4% | 112.8% | 0.4% | 20.6µM* | 20.6µM*
O=C(OCC(=O)N1CCC(Cc2ccccc2)CC1)c1cccnc1Cl | -10.8% | 0.0% | -9.7% | 3.3% | -8.0% | -27.1%
CCOC(=O)Cc1csc(NC(=O)C(NC(=O)C2CCC(C)CC2)C(C)C)n1 (stereo not drawn) | -22.6% | -1.2% | -18.0% | 2.9% | 8.2µM* | ?
CCSc1ncc(Cl)c(C(=O)N(Cc2ccccc2Cl)C2CCS(=O)(=O)C2)n1 (stereo not drawn) | -19.8% | . | -16.7% | . | 14.6µM* | 18.4µM*
N#Cc1c(/N=C/c2cc3ccccc3s2)sc2c1CCC2 | -29.0% | -2.8% | -4.4% | 13.1% | 23.1µM* | ?
